# PubChem BioAssay AID1578 (Sanford-Burnham Center for Chemical Genomics, 2009)
# Hit rate of the full screen: of about 290,000 compounds, about 3,000 (1%) were called active. Cut-off read from the data, not from the text of the source: active = inhibition mostly above about 36% (no sharp cut-off); inactive = mostly below about 34%. Shown is part of a subset that was picked to be rich in actives.
# Test: NOD1 signaling inhibitors, primary screen, cell-based, luminescence, uHTS (AID 1578);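 note: HEK-293T reporter cells stimulated with the NOD1 agonist gamma-tri-DAP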
# Settings: NOD1-driven NF-kB luciferase reporter cells, at 4 µM, stronger effect = higher value
row,Compound,inhibition
1,C#CCN1C(=O)C(O)(CC(=O)/C=C/C=C/c2ccccc2)c2ccccc21 (stereo unspecified),57% (active)
2,CCOC(=O)C1(CCc2ccccc2)CCN(C(=O)CCn2cnnn2)CC1,-48% (inactive)
3,CC(=O)NC(CC(=O)Oc1ccc(C)cc1Br)c1ccccc1 (stereo unspecified),-28.4% (inactive)
4,CC(C(=O)Nc1c2c(cc3c1CCC3)CCC2)N1CCCC1 (stereo unspecified),63.4% (active)
5,COc1ccc2c(C)cc(SC3CCOC3=O)nc2c1 (stereo unspecified),-1.1% (inactive)
6,C=C1C(=O)C=C2CN(C(=O)c3ccccc3)[C@@](Cc3ccc(F)cc3)(C(=O)OC)[C@@H]12,98.5% (active)
7,CC1CCN(S(=O)(=O)c2nnc(NC(=O)c3cccc([N+](=O)[O-])c3)s2)CC1,30.9% (inactive)
8,CCN(CC)c1ncnnc1-c1ccccc1,-22.1% (inactive)
9,CCOc1ccc(NC(=O)C2CCCN(S(=O)(=O)c3ccc4c(c3)CC(C)N4C(C)=O)C2)cc1 (stereo unspecified),-4% (inactive)
10,CC(=O)c1c(C)[n+]([O-])c2ccc3c(non3O)c12,-20% (inactive)
11,COc1ccc(-c2csc3ncnc(N4CCN(c5ccccc5Cl)CC4)c23)cc1,-4.5% (inactive)
12,COc1ccc(N(C(=O)c2ccco2)C(C(=O)NC2CCCC2)c2cccs2)c(OC)c1 (stereo unspecified),-2.6% (inactive)
13,O=C(Nc1ccccc1)NN(C(=O)CCl)c1ccccc1,73.9% (active)
14,Cc1cc(C)n(C(=O)CNC(=O)c2ccccc2Br)n1,-28.7% (inactive)
15,COc1ccc2cc(S(=O)(=O)N3CCOCC3)ccc2c1,-5.6% (inactive)
16,N/N=c1\sc2ccccc2n1-c1ccccc1,2.6% (inactive)
17,COc1ccc(NC(=S)N2c3ccccc3CC2C)cc1OC (stereo unspecified),30.4% (active)
18,O=C(NCCc1ccccc1)c1ccc2nccnc2c1,66.7% (active)
19,O=[N+]([O-])c1cc(/C=N/O)ccc1Sc1ccccc1,8.1% (inactive)
20,O=C(Nc1cn(-c2ccccc2)nc1-c1ccc(Cl)cc1)c1ccccc1,-1.1% (inactive)
21,COc1ccc(Cn2c(/C=C/c3ccccc3)nc3ccccc32)cc1,-65.7% (inactive)
22,C=CCNC(=S)N1CCN(c2ccc([N+](=O)[O-])cc2)CC1,4.7% (inactive)
23,NCCc1nnc(SCC(=O)Nc2ccc(Br)cc2)o1,-15.9% (inactive)
24,Oc1ccc(Nc2ccnc3cc(Cl)ccc23)cc1,53.4% (active)

row,Compound,inhibition
1,Oc1c(Br)cc(C=Nc2ccc3nc(-c4ccccc4)[nH]c3c2)c(O)c1Br,33.9% (inactive)
2,CCOC(=O)c1c(/N=C/N(C)C)sc(C=O)c1-c1ccccc1,-24.2% (inactive)
3,C/C(=N\NC(=O)c1ccc(-c2ccccc2)cc1)c1ccco1,-46.6% (inactive)
4,Nc1nc2c(s1)CCc1ccccc1-2,-11.8% (inactive)
5,CC(=O)c1cccc(NC(=S)Nc2ccn(Cc3cccc4ccccc34)n2)c1,-5.1% (inactive)
6,c1ccc(-c2cnc(-c3cccnc3)o2)cc1,-16.8% (inactive)
7,COC(=O)c1sc(SC)c(S(=O)(=O)C(C)C)c1N/N=C(\C#N)S(=O)(=O)c1ccccn1,-7.4% (inactive)
8,Nc1nc(Nc2ccc(Cl)cc2)nc2ccccc12,24.4% (inactive)
9,COc1cccc(CNC(=O)CN(C)S(=O)(=O)c2cccc3cccnc23)c1,-2.3% (inactive)
10,Cc1ccccc1C(=O)N1CCN(c2ccc(NC(=O)c3ccc4c(c3)OCO4)cc2)CC1,3% (inactive)
11,CC1COc2ccccc2N1C(=O)c1ccccc1Cl (stereo unspecified),4.6% (inactive)
12,Cc1noc(NC(=O)c2ccc(Cl)c(Cl)c2)c1Cl,67.6% (active)
13,Cn1c(CO)cnc1SCc1ccc(Cl)cc1,-5.4% (inactive)
14,CCOC(=O)c1sc(N(Cc2ccccc2)C(=O)COC(=O)c2ccc(O)cc2)nc1C,62.2% (inactive)
15,Cc1cc(OC(=O)c2ccccc2)n(CCC#N)n1,6.7% (inactive)
16,Cn1c(N)c(C(=O)COC(=O)c2ccc(Cl)c(S(=O)(=O)N3CCCC3)c2)c(=O)n(C)c1=O,14.5% (inactive)
17,CCN(CC)C(=S)SSC(=S)N(CC)CC,91.1% (active)
18,CCn1c(Cl)c(C=O)s/c1=N\S(=O)(=O)c1ccccc1,34% (active)
19,CC1CCCN(c2nc3ccccc3nc2C(C#N)S(=O)(=O)c2cccs2)C1 (stereo unspecified),13.4% (inactive)
20,CS(=O)(=O)N(CC(=O)Nc1cccnc1)c1ccc2c(c1)OCCO2,-12.2% (inactive)
21,Cc1cc(OCC(=O)Nc2ccncc2)ccc1Br,49.9% (inactive)
22,CC1=CC(C)(C)N(C(=O)CN2C(=O)CCC2=O)c2ccc(C)cc21,-11.3% (inactive)
23,Cc1ccc(CN2C(=O)CSC2c2ccc(F)cc2)cc1 (stereo unspecified),-22.3% (inactive)
24,COc1ccc(-n2ncc3c(N4CCCCC4)ncnc32)cc1,87% (active)

row,Compound,inhibition
1,COc1ccccc1Nc1nc(-c2c(C)nc3ncccn23)cs1,61.6% (active)
2,CC(=O)N/C(=C\c1ccc(F)cc1)C(=O)OCc1ccccc1,-8% (inactive)
3,O=S(=O)(c1cc(F)ccc1F)N1CCN2CCCC2C1 (stereo unspecified),50.7% (inactive)
4,Cc1cc(C)n(C(=O)c2ccc(C)c(Br)c2)n1,-2.6% (inactive)
5,O=C(Nc1ccc(O)cc1)/C(=C\C=C\c1ccccc1)NC(=O)c1ccccc1,-13.3% (inactive)
6,COc1ccc(NC(=O)c2nnn(CC(=O)Nc3ccc4c(c3)OCO4)c2N)c(OC)c1,-46.4% (inactive)
7,CCOC(=O)c1ccc(NC(=O)COc2ccc(S(=O)(=O)NC(C)(C)C)cc2)cc1,-33.5% (inactive)
8,Cc1ccccc1Nc1n[nH]c(C)c1[N+](=O)[O-],-24.5% (inactive)
9,CC1=NNC(=O)/C1=C\c1cn(-c2ccccc2)nc1-c1ccc(Cl)cc1,-47.4% (inactive)
10,Cc1cc(C(=O)NNS(=O)(=O)c2ccc(C(C)(C)C)cc2)nn1C(C)(C)C,-6.5% (inactive)
11,CC(C)(C)c1ccc(C(=O)n2cnc3ccccc32)cc1,-13.4% (inactive)
12,CN1CCN(c2ncnc3sc(-c4ccccc4)cc23)CC1,32% (inactive)
13,Cc1ccc2c(c1)Oc1ccc([N+](=O)[O-])cc1C(=O)N2,-16.6% (inactive)
14,O=C1c2ccccc2C(=O)N1c1ncc(Cc2ccc(Cl)cc2)s1,25.4% (inactive)
15,Cc1ccc(-c2nc(=S)c3c(n2CCN2CCOCC2)CC(C)(C)OC3)cc1,-25.9% (inactive)
16,O=C(Nc1ccccn1)c1ccc(Br)c(S(=O)(=O)N2CCCC2)c1,-39% (inactive)
17,Cc1ccnc(NC(=O)c2ccc(Cl)cc2Cl)n1,14.3% (inactive)
18,COc1cccc(COc2ccccc2C2Nc3ccc(Br)cc3C(=O)N2NC(=O)c2ccncc2)c1 (stereo unspecified),9.7% (inactive)
19,O=C(CSCCSCC(=O)c1ccco1)c1ccco1,-26.9% (inactive)
20,c1ccc(-c2cc(-c3ccccc3)on2)cc1,-10% (inactive)
21,Cn1ccs/c1=N\C(=O)Nc1cccc(Cl)c1,110% (active)
22,CC(/C=C/c1ccccc1)=N\NC(=O)c1ccncc1,0.4% (inactive)
23,Cc1cc(NC(=O)CSc2nc3ccccc3c(=O)n2Cc2ccccc2)no1,5% (inactive)
24,O=C1CCc2cc(S(=O)(=O)N3CCN(c4cccc(C(F)(F)F)c4)CC3)ccc2N1,-6.5% (inactive)

row,Compound,inhibition
1,CN1CCN(c2nc3ccccc3nc2C(C#N)C(=O)OC2CCCCC2)CC1 (stereo unspecified),11.4% (inactive)
2,O=C(NCc1ccccc1)C(=O)Nc1nc(C23CC4CC(CC(C4)C2)C3)cs1,89.4% (active)
3,O=C(Cc1ccc(-c2ccccc2)cc1)NNC(=S)NCc1ccco1,41.4% (active)
4,CC(=O)N1N=C(N)SC1c1cccc([N+](=O)[O-])c1 (stereo unspecified),-38.8% (inactive)
5,O=C(NC1CCCCCC1)c1cc(S(=O)(=O)N2CCCCC2)ccc1N1CCOCC1,-7.1% (inactive)
6,COCCNC(=O)/C(C#N)=C/C=C/c1ccccc1[N+](=O)[O-],76.2% (active)
7,CN(C(=O)CC1C(=O)NCCN1Cc1cccc(F)c1F)C1CCOCC1 (stereo unspecified),-24.4% (inactive)
8,Oc1ccc(Nc2ncnc3scc(-c4ccccc4)c23)cc1,83.6% (active)
9,O=C(O)CCn1[nH]c(=O)c2ccccc2c1=O,-7.7% (inactive)
10,COc1ccc(C(=O)Nn2c(SCC(=O)NC3CCCCC3)nc3ccccc3c2=O)cc1,88% (active)
11,Cc1ccccc1CN1CCN(CC(=O)NCc2ccco2)C1=O,-14.9% (inactive)
12,Cc1ccc(CNC(=O)CCS(=O)(=O)Cc2ccc(C)cc2)cc1,15.8% (inactive)
13,CCC1Oc2ccc(C)cc2N(CC(=O)NCCN2CCOCC2)C1=O (stereo unspecified),-21% (inactive)
14,COc1ccccc1N1CCN(C(=O)c2sc3nc(C)nc(N4CCN(c5ccccn5)CC4)c3c2C)CC1,33.2% (inactive)
15,Cc1cc(=O)[nH]c(SCC(=O)Nc2ccc(F)cc2)c1C#N,-21.3% (inactive)
16,Cc1ccc(Cn2c(S(=O)(=O)O)nc3ccccc32)cc1,-25.7% (inactive)
17,COc1cc(CNCCC2CCOC(C)(C)C2)ccc1O (stereo unspecified),12.4% (inactive)
18,COc1ccccc1/C=C/CN1CC(C)OC(C)C1 (stereo unspecified),-19.9% (inactive)
19,CC(=O)Nc1ccc(S(=O)(=O)Nc2ccn(Cc3ccccc3Cl)n2)cc1,-42.3% (inactive)
20,Cc1[nH]n(-c2ccccc2)c(=O)c1C(=O)c1ccccc1,-3.5% (inactive)
21,O=c1nc(SCc2ccc(Cl)cc2)nc(-c2ccccc2)[nH]1,-3.2% (inactive)
22,Cn1c(CNC(=O)CCNC(=O)c2cccc(F)c2)cc(=O)n(C)c1=O,-2.9% (inactive)
23,CCOc1cc(/C=C2\C(=O)ON=C2c2ccccc2)cc(Br)c1O,39.5% (active)
24,COCCNC(=O)C(c1ccc(OC)cc1)N(Cc1ccco1)C(=O)CCC(=O)Nc1ccccn1 (stereo unspecified),19.2% (inactive)
